Test results reported in PubChem BioAssay (EPA / NIEHS).
Calls of active or inactive are those of the source. The calls were made as follows: active = hit-call score of the fitted dose curve at least 0.9, where 1 is the maximum; inactive = score below 0.9.

Key:
[1] = ATG_CRE_CIS: Attagene CIS-FACTORIAL HepG2 Assay for human cAMP Responsive Element (CRE) binding protein 3 (AID 2282926); conditions: HepG2 CRE cis-reporter, Attagene multiplexed mRNA; actives raise or lower the signal
Summary of the method: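 Cells carrying cis-regulated reporter constructs respond through their own endogenous factors. After 24 h treatment, RNA is reverse-transcribed, amplified, labelled and sized by capillary electrophoresis; up- and down-regulation are both scored against vehicle.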

[2] = target: CCAAT/enhancer-binding protein beta (Homo sapiens) (UniProt P17676); test: ATG_C_EBP_CIS: Attagene CIS-FACTORIAL HepG2 Assay for human CCAAT/Enhancer Binding Protein (C/EBP) beta (AID 2282927); conditions: HepG2 Attagene cis-factorial transcription factor reporter; actives raise or lower the signal
Summary of the method: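 Endogenous transcription factor activity in human liver HepG2 cells is inferred from induction of a CEBPB-linked reporter mRNA. Exposure lasts 24 h; activity is fitted in both directions relative to DMSO.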

[3] = ATG_CMV_CIS: Attagene CIS-FACTORIAL HepG2 Assay for human CMV (Internal Marker) (AID 2282928); conditions: HepG2 CMV promoter reporter, transcription factor profiling; actives raise or lower the signal;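 also: endpoint acts as a background internal control marker rather than a target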
Summary of the method: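 Reporter transcripts from transfected HepG2 cells are isolated after 24 h of chemical dosing, reverse-transcribed and amplified. Fragments labeled with 6-FAM are cut with HpaI and quantified by capillary electrophoresis; DMSO defines baseline.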

[4] = ATG_DR4_LXR_CIS: Attagene CIS-FACTORIAL HepG2 Assay for human Liver X Receptor (LXR), DR4 submotif (AID 2282929); conditions: HepG2 Attagene DR4 cis-reporter, mRNA transcription; actives raise or lower the signal
Summary of the method: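 HepG2 cells transiently transfected with cis-promoter-driven multiplexed reporter units (DR4 element) were dosed for 24 h. Reporter mRNA was quantified by RT-PCR, fluorescent primer extension, HpaI digestion and capillary electrophoresis; bidirectional fitting versus DMSO baseline.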

[5] = target: Aryl hydrocarbon receptor (Homo sapiens) (UniProt P35869); test: ATG_Ahr_CIS: Attagene CIS-FACTORIAL HepG2 Assay for human Aryl Hydrocarbon Receptor (Ahr) (AID 2282930); conditions: HepG2 AhR cis-factorial reporter transcription; actives raise or lower the signal
Summary of the method: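 Transient MRTU transfection of HepG2 → 24 h compound exposure → total RNA, oligo(dT) RT → PCR, 6-FAM extension, HpaI cut → CE fluorescence. DMSO = baseline; bidirectional curve fit.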

[6] = ATG_AP_1_CIS: Attagene CIS-FACTORIAL HepG2 Assay for human Activator Protein 1 (AP-1) (AID 2282931); conditions: HepG2 Attagene cis-factorial AP-1 reporter mRNA; actives raise or lower the signal
Summary of the method: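 HepG2 cells transiently transfected with cis-element-driven multiplex reporter units; 24 h compound exposure. Reporter mRNA quantified by RT-PCR, FAM-labelled fragments resolved by capillary electrophoresis; bidirectional fit versus DMSO baseline.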

[7] = ATG_AP_2_CIS: Attagene CIS-FACTORIAL HepG2 Assay for human Activator Protein 2 (AP-2) (AID 2282932); conditions: HepG2 AP-2 cis-reporter, Attagene transcription factor profiling; actives raise or lower the signal
Summary of the method: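 Transiently transfected HepG2 cells are exposed to chemical for 24 h. Reporter transcripts are then measured as fluorescence following RT-PCR and capillary separation, and gain- or loss-of-signal is fitted relative to DMSO.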

[8] = ATG_BRE_CIS: Attagene CIS-FACTORIAL HepG2 Assay for human Bone Morphogenetic Protein (BMP) Response Element (BRE) (AID 2282933); conditions: HepG2 BMP response element reporter, Attagene transcription factor profiling; actives raise or lower the signal
Summary of the method: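 Endogenous transcription factor activity at a BMP response element was monitored in transfected HepG2 cells 24 h after dosing. Fluorescent RT-PCR products were resolved by capillary electrophoresis, and activity was fitted in both directions versus DMSO.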

[9] = target: Transcription factor E2F1 (Homo sapiens) (UniProt Q01094); test: ATG_E2F_CIS: Attagene CIS-FACTORIAL HepG2 Assay for human E2F Transcription Factor 1 (AID 2282935); conditions: HepG2 Attagene cis-reporter, E2F reporter RNA transcripts; actives raise or lower the signal
Summary of the method: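 Fluorescent RT-PCR products, digested with HpaI for 2 h at 37 C, are separated by capillary electrophoresis. Source RNA comes from transfected HepG2 cultures treated for 24 h.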

[10] = ATG_E_Box_CIS: Attagene CIS-FACTORIAL HepG2 Assay for human Enhancer Box (E-box) (AID 2282936); conditions: HepG2 E-box cis-reporter transcription, actives raise or lower the signal
Summary of the method: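 Fluorescent reporter fragments separated by capillary electrophoresis gave the signal; mRNA came from HepG2 cells transfected with cis-element reporters and treated 24 h. Curves fitted bidirectionally relative to DMSO controls.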

[11] = ATG_M_61_CIS: Attagene CIS-FACTORIAL HepG2 Assay for M61 Transcription Factor (Internal Marker) (AID 2282937); conditions: HepG2 Attagene CIS-FACTORIAL M61 internal marker reporter; actives raise or lower the signal
Summary of the method: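 HepG2 cells transiently transfected with cis-element-driven multiple reporter transcription units, dosed for 24 h. Reporter mRNA measured by RT-PCR, 6-FAM primer-extension labelling, HpaI digestion and capillary electrophoresis; bidirectional fit versus DMSO baseline.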

[12] = ATG_EGR_CIS: Attagene CIS-FACTORIAL HepG2 Assay for human Early Growth Response 1 (EGR1) (AID 2282938); conditions: HepG2 Attagene CIS-FACTORIAL EGR reporter mRNA; actives raise or lower the signal
Summary of the method: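 HepG2 cells transiently transfected with cis-promoter-driven multiplexed reporter transcription units; reporter mRNA measured 24 h after compound dosing by RT-PCR, 6-FAM primer extension, HpaI digestion and capillary electrophoresis. Bidirectional fit versus DMSO baseline.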

[13] = ATG_M_19_CIS: Attagene CIS-FACTORIAL HepG2 Assay for M19 Transcription Factor (Internal Marker) (AID 2282939); conditions: HepG2 Attagene CIS-FACTORIAL M19 internal marker reporter; actives raise or lower the signal
Summary of the method: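 Background-control endpoint from a multiplexed HepG2 reporter panel. Cells carrying cis-regulated reporter constructs are treated 24 h, then reporter transcripts are amplified, fluorescently labelled and sized by capillary electrophoresis. DMSO defines baseline.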

[14] = ATG_ERE_CIS: Attagene CIS-FACTORIAL HepG2 Assay for Estrogen Response Element (ERE) (AID 2282940); conditions: HepG2 ERE cis-reporter, Attagene RNA transcript; actives raise or lower the signal
Summary of the method: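 Cells used were human hepatoma HepG2, transfected with multiple reporter transcription units under cis-regulatory promoters. Reporter mRNA, read 24 h post-dosing via fluorescent RT-PCR products on capillary electrophoresis, was fitted bidirectionally relative to DMSO.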

[15] = ATG_Ets_CIS: Attagene CIS-FACTORIAL HepG2 Assay for human Erythroblast Transformation Specific (ETS) (AID 2282941); conditions: HepG2 ETS cis-reporter transcription, actives raise or lower the signal
Summary of the method: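 Bidirectional fit versus DMSO of reporter mRNA signal, detected by RT-PCR and capillary electrophoresis in HepG2 cells transiently transfected with cis-element reporters and dosed 24 h.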

[16] = target: Hepatocyte nuclear factor 3-beta (Homo sapiens) (UniProt Q9Y261); test: ATG_FoxA2_CIS: Attagene CIS-FACTORIAL HepG2 Assay for human Forkhead box A2 (FOXA2) (AID 2282942); conditions: HepG2 cis-reporter transcription factor activity, 24 h; actives raise or lower the signal
Summary of the method: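 HepG2 cells transiently transfected with multiple cis-regulated reporter transcription units, dosed for 24 h. Reporter mRNA measured by RT-PCR, 6-FAM labelling, HpaI digestion and capillary electrophoresis; bidirectional fitting against DMSO baseline.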

[17] = ATG_FoxO_CIS: Attagene CIS-FACTORIAL HepG2 Assay for human Forkhead box O (FoxO) (AID 2282943); conditions: HepG2 Attagene cis-reporter, FoxO element, mRNA; actives raise or lower the signal
Summary of the method: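 HepG2, transient MRTU transfection (cis element, endogenous TFs). Dose 24 h. TriZol RNA → oligo(dT) RT → PCR → 6-FAM primer extension → HpaI cut → CE. Gain/loss vs DMSO.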

[18] = ATG_GATA_CIS: Attagene CIS-FACTORIAL HepG2 Assay for human GATA Binding Protein (AID 2282944); conditions: HepG2 GATA cis-element reporter, Attagene multiplex mRNA; actives raise or lower the signal
Summary of the method: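 Endogenous transcription factor activity was captured through cis-promoter-driven reporters in transfected HepG2 cells. After 24 h exposure, reporter transcripts were quantified by RT-PCR with fluorescent capillary electrophoresis, and responses fitted both directions against DMSO.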

[19] = ATG_GLI_CIS: Attagene CIS-FACTORIAL HepG2 Assay for human Zinc Finger Protein GLI1 (AID 2282945); conditions: HepG2, Attagene cis-factorial reporter mRNA, GLI element; actives raise or lower the signal
Summary of the method: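 Bidirectional curve fits relative to DMSO, using reporter mRNA levels from RT-PCR plus capillary electrophoresis. Cells were HepG2 transiently carrying cis-regulated reporter constructs, harvested 24 h after dosing.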

[20] = target: Retinoic acid receptor alpha (Homo sapiens) (UniProt P10276); test: ATG_DR5_RAR_CIS: Attagene CIS-FACTORIAL HepG2 Assay for human Retinoic Acid Receptor Alpha (RARE), DR5 submotif (AID 2282934); conditions: HepG2 Attagene cis-factorial RARE DR5 reporter, mRNA; actives raise or lower the signal;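 as to AC50: reporter responds to endogenous RAR alpha beta and gamma in HepG2 not RARA alone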
Summary of the method: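 Transient MRTU transfection of HepG2; 24 h compound treatment; TriZol RNA, oligo(dT) RT, PCR, FAM labelling, capillary electrophoresis. Bidirectional fit vs DMSO. Endogenous TF activity at DR5 RARE.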

Measured: AC50

Chain of CCAAT/enhancer-binding protein beta (Homo sapiens) (P17676 whole entry, looked up): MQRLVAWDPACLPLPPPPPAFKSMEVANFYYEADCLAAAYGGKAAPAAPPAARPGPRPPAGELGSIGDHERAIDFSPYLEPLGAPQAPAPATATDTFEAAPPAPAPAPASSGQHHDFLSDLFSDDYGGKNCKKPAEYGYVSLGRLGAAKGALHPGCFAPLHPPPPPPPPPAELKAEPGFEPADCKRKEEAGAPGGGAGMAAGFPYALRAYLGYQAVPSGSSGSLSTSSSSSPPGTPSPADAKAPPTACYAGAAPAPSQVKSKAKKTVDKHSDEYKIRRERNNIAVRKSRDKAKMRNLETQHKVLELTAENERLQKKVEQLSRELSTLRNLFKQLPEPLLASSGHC
Chain of Transcription factor E2F1 (Homo sapiens) (Q01094 whole entry, looked up): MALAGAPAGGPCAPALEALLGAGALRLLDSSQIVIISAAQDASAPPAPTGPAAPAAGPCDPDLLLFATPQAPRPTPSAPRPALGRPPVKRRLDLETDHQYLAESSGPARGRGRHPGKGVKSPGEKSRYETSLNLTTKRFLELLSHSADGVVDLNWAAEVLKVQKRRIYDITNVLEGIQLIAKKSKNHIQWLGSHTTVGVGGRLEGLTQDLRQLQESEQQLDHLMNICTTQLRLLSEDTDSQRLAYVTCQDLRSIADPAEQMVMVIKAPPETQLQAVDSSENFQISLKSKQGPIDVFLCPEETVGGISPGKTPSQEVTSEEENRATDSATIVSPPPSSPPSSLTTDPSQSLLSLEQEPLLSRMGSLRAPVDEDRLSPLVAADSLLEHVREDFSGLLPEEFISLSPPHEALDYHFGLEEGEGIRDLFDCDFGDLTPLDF
Chain of Retinoic acid receptor alpha (Homo sapiens) (P10276 whole entry, looked up): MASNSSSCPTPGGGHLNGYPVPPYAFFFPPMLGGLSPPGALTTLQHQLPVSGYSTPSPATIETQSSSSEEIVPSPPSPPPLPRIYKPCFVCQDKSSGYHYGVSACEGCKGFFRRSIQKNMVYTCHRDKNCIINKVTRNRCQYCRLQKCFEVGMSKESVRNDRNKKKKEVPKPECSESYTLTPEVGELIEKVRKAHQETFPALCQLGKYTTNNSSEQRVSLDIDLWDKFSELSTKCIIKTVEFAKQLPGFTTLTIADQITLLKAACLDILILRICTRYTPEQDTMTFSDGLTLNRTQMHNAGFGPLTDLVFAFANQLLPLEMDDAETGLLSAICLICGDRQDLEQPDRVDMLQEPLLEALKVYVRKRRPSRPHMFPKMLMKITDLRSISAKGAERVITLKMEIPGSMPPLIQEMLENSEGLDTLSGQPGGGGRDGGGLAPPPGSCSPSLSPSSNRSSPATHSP
Chain of Aryl hydrocarbon receptor (Homo sapiens) (P35869 whole entry, looked up): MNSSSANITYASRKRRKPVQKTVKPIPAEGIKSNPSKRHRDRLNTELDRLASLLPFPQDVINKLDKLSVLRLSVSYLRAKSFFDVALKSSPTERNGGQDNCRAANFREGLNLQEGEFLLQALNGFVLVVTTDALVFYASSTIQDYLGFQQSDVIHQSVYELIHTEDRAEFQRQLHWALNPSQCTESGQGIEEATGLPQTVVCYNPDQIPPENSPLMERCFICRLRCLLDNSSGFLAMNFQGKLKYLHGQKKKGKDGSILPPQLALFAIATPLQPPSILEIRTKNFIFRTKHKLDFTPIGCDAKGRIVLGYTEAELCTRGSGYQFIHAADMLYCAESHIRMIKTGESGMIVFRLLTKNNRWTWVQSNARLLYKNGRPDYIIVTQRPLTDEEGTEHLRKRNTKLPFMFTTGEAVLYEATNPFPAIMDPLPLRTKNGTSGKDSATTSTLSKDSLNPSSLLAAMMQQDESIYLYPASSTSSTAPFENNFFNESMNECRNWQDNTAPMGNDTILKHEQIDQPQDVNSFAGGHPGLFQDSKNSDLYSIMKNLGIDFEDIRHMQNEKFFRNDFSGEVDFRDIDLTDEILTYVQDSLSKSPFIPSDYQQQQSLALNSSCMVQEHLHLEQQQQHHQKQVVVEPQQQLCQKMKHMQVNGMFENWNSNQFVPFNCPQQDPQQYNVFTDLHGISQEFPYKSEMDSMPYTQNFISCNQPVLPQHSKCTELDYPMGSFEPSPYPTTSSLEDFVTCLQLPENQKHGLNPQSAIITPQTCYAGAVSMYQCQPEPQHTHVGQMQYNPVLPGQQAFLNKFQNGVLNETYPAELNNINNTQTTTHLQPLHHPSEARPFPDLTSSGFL
Chain of Hepatocyte nuclear factor 3-beta (Homo sapiens) (Q9Y261 whole entry, looked up): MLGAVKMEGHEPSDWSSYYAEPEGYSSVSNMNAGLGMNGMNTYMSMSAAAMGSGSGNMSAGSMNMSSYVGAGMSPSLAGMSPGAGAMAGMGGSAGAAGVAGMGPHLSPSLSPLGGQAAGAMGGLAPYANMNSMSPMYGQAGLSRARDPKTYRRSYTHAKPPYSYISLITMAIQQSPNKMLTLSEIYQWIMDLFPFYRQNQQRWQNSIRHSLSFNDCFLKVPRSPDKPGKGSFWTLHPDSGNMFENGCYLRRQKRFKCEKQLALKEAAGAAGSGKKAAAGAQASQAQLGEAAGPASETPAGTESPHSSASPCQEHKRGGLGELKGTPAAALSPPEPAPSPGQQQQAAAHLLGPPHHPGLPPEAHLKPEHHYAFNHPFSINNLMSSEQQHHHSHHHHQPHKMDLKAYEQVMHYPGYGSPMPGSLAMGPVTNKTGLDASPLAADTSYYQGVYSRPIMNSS

OCc1cccnc1
not listed: [20]
inactive: all other assays above

CC(C)(C)c1cc(CCC(=O)NN)cc(C(C)(C)C)c1O
not listed: [14]
inactive: all other assays above

CC(C)C(C)(C)C(C)(C)C(C)(C)S
not listed: [20]
inactive: all other assays above

Nc1nc2ccc([N+](=O)[O-])cc2s1
active: [5] 5.26 µM | [8] 100 µM
not listed: [14] | [17]
inactive: all other assays above

CCC(=O)OCCC(C)CCC=C(C)C (stereo unspecified)
active: [20] 72.4 µM
not listed: [14]
inactive: all other assays above

CCCC(C)C=O (stereo unspecified)
not listed: [20]
inactive: all other assays above

CCN(CC)CCOC(=O)c1ccc(N)cc1
not listed: [14]
inactive: all other assays above

O=C(O)CCSCCC(=O)O
not listed: [20]
inactive: all other assays above
